The nature of test [1]: Caspase-3/7 induction in HepG2 cells by small molecules, qHTS assay (AID 1346978). Further: nearly all actives have a fitted effect of over 15% in size. An outline of the steps:
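Wild-type HepG2 cells (2,000/well) were settled 5 h at 37 C, 5% CO2, then exposed to compounds in DMSO for 17 h. Caspase-3/7 activity was read by luminescence 30 min after adding Caspase-Glo 3/7 reagent at room temperature.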

Test [2] is described as follows: Caspase-3/7 induction in CHO-K1 cells by small molecules, qHTS assay (AID 1346980). Further: nearly all actives have a fitted effect of over 15% in size. Further: potency means the concentration at half of the fitted maximal effect. The gist of the method: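 Wild-type cells were seeded at 1,500 per well and settled 5 hr at 37 C, 5% CO2, then exposed to DMSO-dissolved compounds for 17 hr. Caspase-Glo 3/7 reagent was added, and luminescence was read after 30min at room temperature.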
On the technique in general: qHTS replaces the single test concentration by a dilution series.

Test [3] deals with Nuclear receptor subfamily 1 group I member 2 (Homo sapiens) (UniProt O75469). The experiment in a line: Human pregnane X receptor (PXR) small molecule agonists, qHTS assay (AID 1346982). Further: nearly all actives have a fitted effect of over 35% in size. Further: potency means the concentration at half of the fitted maximal effect. An outline of the steps: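 Tox21 qHTS; PXR-Luc HepG2; compounds pinned from DMSO; 24 hr, 37 C; ONE-Glo luciferase detection, 30 min room temperature.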
Test [4] deals with Acetylcholinesterase (Homo sapiens) (UniProt P22303). The test can be described thus: Acetylcholinesterase (AChE) small molecule antagonists: colormetric cell-based qHTS assay (AID 1347395; calls by dose curve; further: nearly all actives have a fitted effect of over 30% in size). An outline of the steps:
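Colorimetric readout: DTNB quantifies thiocholine from acetylthiocholine hydrolysed by endogenous AChE of SH-SY5Y cells (2,000/well, plated overnight). Compound pretreatment 30 min, substrate incubation 90 min, both 37 C.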

The target is the same in test [5]. The test can be described thus: Acetylcholinesterase (AChE) small molecule antagonists: enzyme-based qHTS assay (AID 1347397; calls by dose curve; further: nearly all actives have a fitted effect of over 55% in size). Particulars: Potency: AChE enzyme activity inhibition. An outline of the steps: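 Tox21 library chemicals are tested in qHTS format against recombinant human AChE. The enzyme, dispensed at 50 mU/mL, sits with compound for 30 min at room temperature. A DTNB–acetylthiocholine cocktail follows, and colour is read after 10 min.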

The target is the same in test [6]. The experiment in a line: Acetylcholinesterase (AChE) small molecule antagonists: fluorescence cell-based qHTS assay (AID 1347398; calls by dose curve; further: nearly all actives have a fitted effect of over 50% in size; further: potency means the concentration at half of the fitted maximal effect). As to conditions: Potency: AChE activity. The gist of the method:
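Cellular AChE inhibition: SH-SY5Y cells treated with test chemical for 30 min at 37 C, then acetylthiocholine hydrolysis followed over 40 min at room temperature via thiocholine-reactive Thiolite Green fluorescence (490/520 nm).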

The target is the same in test [7]. The experiment in a line: Acetylcholinesterase (AChE) small molecule antagonists: enzyme-based qHTS assay with human liver microsomes (AID 1347399; calls by dose curve; further: nearly all actives have a fitted effect of over 60% in size). Particulars: Potency: qHTS inhibition. An outline of the steps: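 Recombinant human AChE (50 mU/mL in the enzyme mix) and human liver microsomes (0.25 mg/mL final) were preincubated with compound and NADPH (0.25 mg/mL final) for 30 min at 37 C. Acetylthiocholine/DTNB was then added; thiocholine was read colorimetrically after 10 min at room temperature.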

Test [8] concerns the target Cytochrome P450 2D6 (Homo sapiens) (UniProt P10635). The experiment in a line: Cytochrome P450 Family 2 Subfamily D Member 6 (CYP2D6) small molecule antagonists: luciferase reporter qHTS assay (AID 1671196). Further: nearly all actives have a fitted effect of over 50% in size. Further: potency means the concentration at half of the fitted maximal effect. The gist of the method: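 Room-temperature luminescent CYP2D6 activity assay: compound preincubated 10 min with enzyme–substrate mix, NADPH-initiated reaction 1 h, detection reagent 20 min before reading.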
(In general: Reporter assays use an easily measured gene product as a stand-in for the process of interest.)

The target of test [9] is Cytochrome P450 2C19 (Homo sapiens) (UniProt P33261). The experiment in a line: Cytochrome P450 Family 2 Subfamily C Member 19 (CYP2C19) small molecule antagonists: luciferase reporter qHTS assay (AID 1671197). Further: nearly all actives have a fitted effect of over 65% in size. Further: potency means the concentration at half of the fitted maximal effect. The gist of the method:
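P450-Glo CYP2C19 system: enzyme-substrate mix with compound 10 min at room temperature, then NADPH regeneration solution, 1 h at 37C. Proluciferin-to-luciferin conversion detected by luminescence after 20 min with detection reagent; ketoconazole as positive control.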

Test [10] deals with Cytochrome P450 2C9 (Homo sapiens) (UniProt P11712). The test can be described thus: Cytochrome P450 Family 2 Subfamily C Member 9 (CYP2C9) small molecule antagonists: luciferase reporter qHTS assay (AID 1671198). Further: nearly all actives have a fitted effect of over 50% in size. Further: potency means the concentration at half of the fitted maximal effect. The gist of the method:
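CYP2C9 activity was measured with a P450-Glo proluciferin substrate. Enzyme–substrate mix was held with compound for 10 min at room temperature, then NADPH regeneration solution was added for 1 h at 37C. Luciferin product was read as luminescence.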

Test [11] deals with Cytochrome P450 1A2 (Homo sapiens) (UniProt P05177). The test can be described thus: Cytochrome P450 Family 1 Subfamily A Member 2 (CYP1A2) small molecule antagonists: luciferase reporter qHTS assay (AID 1671199). Further: nearly all actives have a fitted effect of over 50% in size. Further: potency means the concentration at half of the fitted maximal effect. An outline of the steps: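 Room-temperature CYP1A2 reaction with proluciferin substrate: compounds added from DMSO, 10 min preincubation, NADPH regeneration for 1 h. Luciferin detection reagent then added; luminescence recorded as RLU.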

The target of test [12] is Voltage-gated inwardly rectifying potassium channel KCNH2 (Homo sapiens) (UniProt Q12809). The experiment in a line: Human Ether-a-go-go-Related Gene (hERG) channel small molecule antagonists: fluorescence cell-based qHTS assay (AID 1671200). Further: nearly all actives have a fitted effect of over 50% in size. Further: potency means the concentration at half of the fitted maximal effect. An outline of the steps: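 Thallium flux as potassium surrogate: FluxOR II dye loaded 1 h at room temperature into hERG-expressing U2OS cells, then stimulus buffer added after 10 min. Kinetic 480 nm excitation/540 nm emission read, 2 min.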
Background: hERG is a cardiac potassium channel; its block is linked to QT prolongation.

Test [13] deals with Cytochrome P450 3A4 (Homo sapiens) (UniProt P08684). The test can be described thus: Cytochrome P450 Family 3 Subfamily A Member 4 (CYP3A4) small molecule antagonists: luciferase reporter qHTS assay (AID 1671201). Further: nearly all actives have a fitted effect of over 50% in size. Further: potency means the concentration at half of the fitted maximal effect. An outline of the steps:
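Recombinant human CYP3A4 converts a proluciferin substrate to luciferin over 1 h at room temperature after NADPH regeneration solution is added (compound preincubated 10 min); detection reagent stops reaction, luminescence read 20 min later as relative units.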

Test [14] concerns the target Nuclear receptor subfamily 1 group I member 2 (Rattus norvegicus) (UniProt Q9R1A7). The test can be described thus: Rat pregnane X receptor (rPXR) activation by small molecules, qHTS assay (AID 1346983). Further: nearly all actives have a fitted effect of over 20% in size. Further: potency means the concentration at half of the fitted maximal effect. As to conditions: rPXR luciferase reporter cells, One-Glo luminescence, 24 h; max activation: stronger effect = higher value. The gist of the method: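 Cell-based rPXR luciferase reporter assay, 2,000 cells per well, rested 5hr at 37 C before compound addition in DMSO, then 24 hr at 37 C. One-Glo reagent was added and luminescence read after 30 min at room temperature.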

The nature of test [15]: Caspase-3/7 induction in HepG2 cells by small molecules, qHTS cell viability counter screen (AID 1346981). Further: nearly all actives have a fitted effect of over 30% in size. Further: potency means the concentration at half of the fitted maximal effect. An outline of the steps: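 After a 5-hr attachment period at 37 C and 5% CO2, wild-type HepG2 cells received compounds in DMSO. Sixteen hours later CellTiter-Fluor was dispensed and the fluorescent signal quantified after a further hour.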
Test [16] can be described thus: Caspase-3/7 induction in CHO-K1 cells by small molecules, qHTS cell viability counter screen (AID 1346979). Further: nearly all actives have a fitted effect of over 35% in size. Further: potency means the concentration at half of the fitted maximal effect. The gist of the method:
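Cytotoxicity counter screen: CellTiter-Fluor added to compound-treated wild-type CHO-K1 cells at 16 h (37C, 5% CO2), fluorescence measured 1 h later; same wells as caspase-3/7 measurement.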

Test [17] concerns the target Nuclear receptor subfamily 1 group I member 2 (Homo sapiens) (UniProt O75469). The experiment in a line: CYP3A4 induction through human pregnane X receptor (PXR) by small molecules, qHTS assay (AID 1346984). Further: nearly all actives have a fitted effect of over 40% in size. Further: potency means the concentration at half of the fitted maximal effect. The gist of the method: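 Cells (DPX-2; HepG2 with PXR element plus CYP3A4-promoter luciferase) settled 5hr, then were treated 24hr at 37C. A 3hr, 3uM-final Luciferin-IPA step preceded luminescence measurement with One-Glo.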

“And” between values parts separate entries of the source, which are not always exact repeats. Identical values can stand only once. Inconclusive results are not listed. Some structures have more than one record in an assay (separate samples or runs), and their calls can disagree. The source made the active and inactive calls. Unless noted, the call rests on the fitted dose curve; in most records, active means well fitted curve in the direction sought with a large enough effect in the repeat runs; inconclusive means weak or mixed curves; inactive means no such curve, though single readings can be large; an effect the other way counts as inactive or inconclusive.
On the % scale 0 is the no-effect control and ±100 the full control effect.

Sequence of Cytochrome P450 3A4 (Homo sapiens) (P08684 whole entry, looked up): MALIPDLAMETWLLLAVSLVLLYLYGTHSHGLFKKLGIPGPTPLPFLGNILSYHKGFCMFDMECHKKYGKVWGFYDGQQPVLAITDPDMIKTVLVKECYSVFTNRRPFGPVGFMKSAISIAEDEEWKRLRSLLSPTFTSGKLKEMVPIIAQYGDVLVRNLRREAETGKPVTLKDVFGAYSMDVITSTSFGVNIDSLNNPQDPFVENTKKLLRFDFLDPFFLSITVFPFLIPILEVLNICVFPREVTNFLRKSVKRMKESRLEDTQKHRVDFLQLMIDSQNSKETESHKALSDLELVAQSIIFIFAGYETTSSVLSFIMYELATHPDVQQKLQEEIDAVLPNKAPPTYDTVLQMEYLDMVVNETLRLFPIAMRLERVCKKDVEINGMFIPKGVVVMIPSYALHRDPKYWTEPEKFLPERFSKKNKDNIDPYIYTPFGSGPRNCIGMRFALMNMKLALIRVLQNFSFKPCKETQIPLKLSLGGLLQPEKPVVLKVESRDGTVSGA
Sequence of Cytochrome P450 1A2 (Homo sapiens) (P05177 whole entry, looked up): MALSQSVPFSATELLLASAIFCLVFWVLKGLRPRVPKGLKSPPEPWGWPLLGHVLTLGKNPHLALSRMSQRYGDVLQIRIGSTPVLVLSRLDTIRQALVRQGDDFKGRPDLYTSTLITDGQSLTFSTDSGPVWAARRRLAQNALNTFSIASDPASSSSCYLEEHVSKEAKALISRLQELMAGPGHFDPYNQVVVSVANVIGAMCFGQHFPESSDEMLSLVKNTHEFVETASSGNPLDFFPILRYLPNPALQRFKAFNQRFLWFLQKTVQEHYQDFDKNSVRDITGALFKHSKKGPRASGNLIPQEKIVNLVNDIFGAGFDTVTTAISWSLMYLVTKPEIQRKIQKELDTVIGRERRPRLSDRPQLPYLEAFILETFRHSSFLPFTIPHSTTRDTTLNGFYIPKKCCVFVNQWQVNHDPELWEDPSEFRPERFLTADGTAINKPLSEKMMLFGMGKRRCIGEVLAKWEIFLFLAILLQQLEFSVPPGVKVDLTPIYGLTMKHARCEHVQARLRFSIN
Sequence of Voltage-gated inwardly rectifying potassium channel KCNH2 (Homo sapiens) (Q12809 whole entry, looked up): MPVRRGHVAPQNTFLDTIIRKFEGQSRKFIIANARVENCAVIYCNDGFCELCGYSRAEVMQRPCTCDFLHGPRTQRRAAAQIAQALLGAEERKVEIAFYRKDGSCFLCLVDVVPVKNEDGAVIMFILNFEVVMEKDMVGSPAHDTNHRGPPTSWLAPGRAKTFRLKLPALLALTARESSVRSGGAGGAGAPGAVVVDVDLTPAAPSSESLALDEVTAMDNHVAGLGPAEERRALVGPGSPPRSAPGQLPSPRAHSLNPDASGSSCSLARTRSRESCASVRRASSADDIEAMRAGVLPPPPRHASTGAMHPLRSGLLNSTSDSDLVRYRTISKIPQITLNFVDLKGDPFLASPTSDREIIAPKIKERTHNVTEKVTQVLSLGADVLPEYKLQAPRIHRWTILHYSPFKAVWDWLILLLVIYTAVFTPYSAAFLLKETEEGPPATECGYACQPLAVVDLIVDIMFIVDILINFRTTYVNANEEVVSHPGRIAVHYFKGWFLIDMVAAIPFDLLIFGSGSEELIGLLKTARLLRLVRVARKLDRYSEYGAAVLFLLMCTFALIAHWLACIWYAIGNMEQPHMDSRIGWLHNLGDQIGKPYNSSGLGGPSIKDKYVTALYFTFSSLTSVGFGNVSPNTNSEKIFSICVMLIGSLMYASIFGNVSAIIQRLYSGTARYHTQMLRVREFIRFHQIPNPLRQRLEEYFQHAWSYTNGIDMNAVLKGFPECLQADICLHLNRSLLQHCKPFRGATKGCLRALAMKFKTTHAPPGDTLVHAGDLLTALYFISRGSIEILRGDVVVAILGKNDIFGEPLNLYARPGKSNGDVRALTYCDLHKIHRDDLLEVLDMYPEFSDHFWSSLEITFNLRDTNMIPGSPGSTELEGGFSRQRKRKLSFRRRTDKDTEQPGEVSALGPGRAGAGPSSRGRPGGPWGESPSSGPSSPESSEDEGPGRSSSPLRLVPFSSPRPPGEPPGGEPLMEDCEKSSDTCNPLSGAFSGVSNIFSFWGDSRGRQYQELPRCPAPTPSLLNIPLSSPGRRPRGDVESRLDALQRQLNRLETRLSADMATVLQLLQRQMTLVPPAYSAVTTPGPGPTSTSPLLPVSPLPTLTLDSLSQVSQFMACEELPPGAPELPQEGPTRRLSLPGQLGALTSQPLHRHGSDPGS
Sequence of Cytochrome P450 2C19 (Homo sapiens) (P33261 whole entry, looked up): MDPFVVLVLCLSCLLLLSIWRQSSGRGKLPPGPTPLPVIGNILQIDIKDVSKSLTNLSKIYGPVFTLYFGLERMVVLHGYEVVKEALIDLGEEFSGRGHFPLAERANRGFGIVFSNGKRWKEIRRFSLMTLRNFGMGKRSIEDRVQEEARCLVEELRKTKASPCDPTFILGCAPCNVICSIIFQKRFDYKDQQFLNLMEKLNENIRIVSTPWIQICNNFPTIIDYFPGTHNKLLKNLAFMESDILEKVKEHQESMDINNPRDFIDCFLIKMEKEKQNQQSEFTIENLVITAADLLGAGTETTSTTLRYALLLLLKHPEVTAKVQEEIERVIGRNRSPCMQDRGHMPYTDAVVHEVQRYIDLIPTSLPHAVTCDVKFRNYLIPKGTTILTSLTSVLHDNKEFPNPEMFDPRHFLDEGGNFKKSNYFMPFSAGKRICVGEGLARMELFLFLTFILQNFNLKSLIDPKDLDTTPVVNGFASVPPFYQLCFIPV
Sequence of Cytochrome P450 2C9 (Homo sapiens) (P11712 whole entry, looked up): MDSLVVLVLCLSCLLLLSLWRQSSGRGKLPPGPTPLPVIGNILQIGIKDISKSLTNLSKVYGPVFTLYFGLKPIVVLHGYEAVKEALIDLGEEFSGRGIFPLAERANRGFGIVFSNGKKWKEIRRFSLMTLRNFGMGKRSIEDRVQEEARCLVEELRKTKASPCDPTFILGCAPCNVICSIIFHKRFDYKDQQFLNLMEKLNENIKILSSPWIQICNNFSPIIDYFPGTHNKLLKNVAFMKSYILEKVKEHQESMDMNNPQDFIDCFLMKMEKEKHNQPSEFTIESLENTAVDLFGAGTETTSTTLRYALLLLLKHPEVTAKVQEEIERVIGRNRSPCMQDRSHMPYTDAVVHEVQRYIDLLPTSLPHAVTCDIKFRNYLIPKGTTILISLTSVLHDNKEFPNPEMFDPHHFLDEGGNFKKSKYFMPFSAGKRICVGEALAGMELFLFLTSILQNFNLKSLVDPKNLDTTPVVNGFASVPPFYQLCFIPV
Sequence of Nuclear receptor subfamily 1 group I member 2 (Rattus norvegicus) (Q9R1A7 whole entry, looked up): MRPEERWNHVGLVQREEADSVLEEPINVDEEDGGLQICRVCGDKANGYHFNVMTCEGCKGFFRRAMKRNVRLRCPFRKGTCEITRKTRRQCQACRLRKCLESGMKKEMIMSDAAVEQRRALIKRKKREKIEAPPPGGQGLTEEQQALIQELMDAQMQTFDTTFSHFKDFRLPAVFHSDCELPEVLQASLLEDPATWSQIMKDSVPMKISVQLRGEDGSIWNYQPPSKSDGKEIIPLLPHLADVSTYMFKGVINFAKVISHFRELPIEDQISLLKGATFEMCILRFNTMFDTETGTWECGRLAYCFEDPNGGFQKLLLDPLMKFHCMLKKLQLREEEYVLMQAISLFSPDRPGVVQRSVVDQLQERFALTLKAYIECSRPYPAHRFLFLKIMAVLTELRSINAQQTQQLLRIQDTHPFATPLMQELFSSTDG
Sequence of Acetylcholinesterase (Homo sapiens) (P22303 whole entry, looked up): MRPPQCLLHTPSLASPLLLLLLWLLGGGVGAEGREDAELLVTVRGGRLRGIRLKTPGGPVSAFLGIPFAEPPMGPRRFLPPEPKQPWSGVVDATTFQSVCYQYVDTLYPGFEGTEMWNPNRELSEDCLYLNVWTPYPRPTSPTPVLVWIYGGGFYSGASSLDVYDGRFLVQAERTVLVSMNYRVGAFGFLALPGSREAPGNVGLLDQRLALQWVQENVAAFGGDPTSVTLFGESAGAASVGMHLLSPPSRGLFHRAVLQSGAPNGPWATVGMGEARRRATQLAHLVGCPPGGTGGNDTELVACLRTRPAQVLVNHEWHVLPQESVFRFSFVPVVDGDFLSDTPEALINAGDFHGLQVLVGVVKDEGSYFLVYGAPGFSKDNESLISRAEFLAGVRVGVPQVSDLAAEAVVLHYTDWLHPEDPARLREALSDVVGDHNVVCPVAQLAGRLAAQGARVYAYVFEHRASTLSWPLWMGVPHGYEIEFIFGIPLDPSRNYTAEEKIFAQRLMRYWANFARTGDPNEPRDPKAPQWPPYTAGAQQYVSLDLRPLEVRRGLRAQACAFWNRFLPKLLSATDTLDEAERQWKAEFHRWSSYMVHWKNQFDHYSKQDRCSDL
Sequence of Cytochrome P450 2D6 (Homo sapiens) (P10635 whole entry, looked up): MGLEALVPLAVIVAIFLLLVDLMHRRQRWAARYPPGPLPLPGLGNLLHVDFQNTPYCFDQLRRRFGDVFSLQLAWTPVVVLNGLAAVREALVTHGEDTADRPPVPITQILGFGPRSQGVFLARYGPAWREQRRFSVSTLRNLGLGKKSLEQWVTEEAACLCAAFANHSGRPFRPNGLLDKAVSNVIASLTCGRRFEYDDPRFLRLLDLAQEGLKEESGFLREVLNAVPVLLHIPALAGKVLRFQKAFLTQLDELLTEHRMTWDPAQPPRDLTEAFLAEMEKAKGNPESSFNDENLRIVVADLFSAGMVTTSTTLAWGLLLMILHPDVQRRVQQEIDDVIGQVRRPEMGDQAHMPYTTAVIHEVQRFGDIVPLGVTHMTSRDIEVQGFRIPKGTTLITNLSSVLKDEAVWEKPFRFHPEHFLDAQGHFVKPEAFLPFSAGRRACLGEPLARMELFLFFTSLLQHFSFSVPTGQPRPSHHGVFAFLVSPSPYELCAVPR

On to `CC1=C2C[C@H]3[C@@H](CC=C4C[C@@H](O)CC[C@@]43C)[C@@H]2CC[C@]12O[C@@H]1C[C@H](C)CN[C@H]1[C@H]2C`, for which the Potency result in test [1], in test [2], in test [3], in test [4], in test [5] and in [6] was “inactive” in each case. Further, the Potency result in test [7], in test [8], in test [9], in test [10], in test [11] and in test [12] was “inactive” in each case. Further, in test [13], the Potency entry was “inactive”.
On to `Oc1ccc2[nH]cc(CCCCN3CC=C(c4ccccc4)CC3)c2c1`, for which the Potency result in [1] and in test [2] was “inactive” in each case. In test [14], the max activation is 4.09% (inactive). Besides, in test [12], the Potency was 2.68 µM (active).
As for `CC(=O)[O-].CC(=O)[O-].CC(=O)[O-].[Cr+3]`, the Potency entry in test [1], in test [2], in test [15] and in test [12] was “inactive” in each case.
With `CCCCC/C=C\C/C=C\C/C=C\C/C=C\CCCC(=O)NCC(=O)O`, the Potency entry in test [1], in [15], in test [3], in test [4], in test [6] and in test [7] was “inactive” throughout. For the same compound, the Potency result in test [11], in test [12] and in [13] was “inactive” in each case. The Potency in test [8] was 15.5 µM (active); in [10] it was 13.8 µM (active).
Consider `ClC1=C(Cl)[C@]2(Cl)[C@H]3[C@H]([C@@H]4C=C[C@H]3C4)[C@@]1(Cl)C2(Cl)Cl`, for which the Potency entry in test [1], in test [15], in test [4], in test [5], in test [6] and in [7] was “inactive” throughout. For the same compound, in test [10], the Potency result was “inactive”. The Potency in test [3] was 34.3 µM (active) and inactive; in test [8], 35.5 µM (active) and inactive; in [9] it was “inactive and 35.6 µM (active)”; in test [13] it was 252 nM (active) and 399 nM (active).
For `Fc1ccc(C(OCCN2CCN(CCCc3ccccc3)CC2)c2ccc(F)cc2)cc1`, the Potency in test [16] is 11.9 µM (active); in [2] it was 23.7 µM (active); in [15], 23.7 µM (active). For the same compound, the Potency result in test [3], in test [4], in test [5], in test [6], in [7] and in test [13] was “inactive” throughout.
On to `O=C(N[C@@H]1N=C(c2ccccc2F)c2cccc3c2N(CC3)C1=O)c1cc2ccccc2[nH]1`, for which the Potency result in [16], in test [2], in test [15], in [4], in [5] and in test [7] was “inactive” each time. In addition, the Potency entry in test [8] and in [13] was “inactive” throughout. Besides, the values for the Potency in test [3], in [10] and in test [12] were 10.6 µM (active), 4.9 µM (active) and 12 µM (active), respectively.
For `CC[C@]1(O)CC[C@H]2[C@@H]3CCC4=CCCC[C@@H]4[C@H]3CC[C@@]21C`, the Potency entry in test [2], in test [15], in test [17], in test [4], in test [5] and in [6] was “inactive” in each case. Besides, the Potency result in test [7], in test [8] and in test [12] was “inactive” throughout. In addition, the Potency in test [3] was 23.7 µM (active); in test [14] it was 14.1 µM (active); in test [9] it was 12.3 µM (active).
With `CCC(C)c1cccc(C(C)CC)c1O` (stereo unspecified), the Potency entry in [2], in test [15], in test [3], in test [4], in test [6] and in test [7] was “inactive” throughout. Further, the Potency entry in test [9] and in [12] was “inactive” throughout. The Potency was 15.9 µM (active) in test [10], 22.4 µM (active) in test [11] and 28.3 µM (active) in [13].
For the compound `CN1CCc2cc(Cl)c(O)cc2[C@H]2c3ccccc3CC[C@@H]21`, the Potency entry in test [1], in test [2], in test [3], in [7], in test [9] and in [10] was “inactive” throughout. Also, in test [13], the Potency entry is “inactive”. The max activation in test [14] is 0.833% (inactive). The Potency was 2.24 µM (active) in test [17], 21.9 µM (active) in test [6], 0.0078 µM (active) in test [8] and 9.52 µM (active) in [12].
In the case of `O.O.O.O.O.O.O=S(=O)([O-])[O-].[Ni+2]`, the Potency result in test [1], in test [2], in test [15] and in test [12] was “inactive” throughout.
Take `Oc1cc(Cl)c(Cl)c(Cl)c1Cl`: the Potency entry in test [1], in test [2], in [4], in test [6], in test [7] and in [9] was “inactive” throughout. Moreover, the Potency result in test [12] and in test [13] was “inactive” each time. The Potency in test [3] was 33.6 µM (active).

The values above are taken from PubChem BioAssay (Tox21).
